TNAP act DEA: activates human TNAP at intermediate phosphate acceptor concentration. P05186. purified TNAP, CDP-star luminescence, 100 mM DEA, 30 min; active compounds read high; scale: 0 levamisole-inhibited, 1 vehicle-only enzyme. activation factor at 20 µM. 64,000 tested, under 10 active;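 active means activation factor of at least 2 at 20 µM, relative to controls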
PostGolgi ctrl: growth of the yeast control strain, post-Golgi counter-screen | hit rate 5% among 98,000 | inhibition, % at 10 µM | AID 738 | efflux-deficient yeast background strain, growth absorbance A615, 16 h
Cav32 inh: human Cav3.2 channel inhibition, primary screen. O95180. AID 449739. Cav3.2-expressing cells, Fluo-4 calcium fluorescence FDSS; active compounds read low. B-score at 10 µM. hit rate 4% among 100,000;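 active means single-dose well whose peak fluorescence ratio is a statistical outlier from its plate by either plate-standardised score or position-corrected B-score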
hDAT+cocaine: human DAT dopamine uptake with cocaine, either direction. Q01959. AID 449768. B-score at 10 µM. LLC-PK1 hDAT cells, [14C]-dopamine uptake with cocaine IC80; actives deviate in either direction. hit rate 1.3% among 110,000;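 active means Z score or B-score, a plate-position-corrected score, falls beyond the plate's 99.7% confidence bounds, in either direction; inactive means both scores lie inside the 99.7% bounds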;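 further: scored against the spread of the other compound wells on the same plate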
Target sequence (Q01959 whole entry, looked up): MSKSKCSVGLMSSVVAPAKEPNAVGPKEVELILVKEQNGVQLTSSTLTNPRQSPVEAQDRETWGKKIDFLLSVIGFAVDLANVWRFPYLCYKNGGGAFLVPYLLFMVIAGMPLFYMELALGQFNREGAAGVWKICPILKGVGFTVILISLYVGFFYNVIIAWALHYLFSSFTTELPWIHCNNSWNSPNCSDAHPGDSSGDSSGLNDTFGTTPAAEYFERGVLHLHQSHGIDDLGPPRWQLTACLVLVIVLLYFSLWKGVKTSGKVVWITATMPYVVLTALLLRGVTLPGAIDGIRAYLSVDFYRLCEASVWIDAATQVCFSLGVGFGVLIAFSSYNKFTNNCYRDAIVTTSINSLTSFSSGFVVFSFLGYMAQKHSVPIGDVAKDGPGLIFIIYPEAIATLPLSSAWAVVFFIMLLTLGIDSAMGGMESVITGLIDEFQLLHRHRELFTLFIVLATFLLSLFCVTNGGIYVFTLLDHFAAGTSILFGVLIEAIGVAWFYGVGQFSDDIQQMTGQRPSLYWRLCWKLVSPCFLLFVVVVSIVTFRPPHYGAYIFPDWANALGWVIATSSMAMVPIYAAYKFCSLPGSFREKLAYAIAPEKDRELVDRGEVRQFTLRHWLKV
Smad3 inh: inhibitors of human Smad3 transcription factor binding; P84022; hit rate 0.29% among 88,000; inhibition, % at 25 µM; TR-FRET Smad3/Dy647-FoxH1 peptide binding, europium anti-His; AID 630;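 active means compounds that reduce the energy-transfer binding signal between the protein and its labelled peptide by more than half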;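 further: 0% = Smad3 plus labelled peptide maximal FRET and 100% = peptide-only background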
PostGolgi yeast: growth inhibition of a yeast mutant, post-Golgi transport screen. inhibition, % at 10 µM. AID 739. post-Golgi transport phenotypic cell assay. hit rate 0.9% among 98,000;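 further: yeast cells grown in 1536-well plates; yeast grown about 18 h at 30C before absorbance read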
* hit, by the source's call; · = no result given. An excerpt weighted towards active compounds, which were near 8.7% of everything screened. Unless noted, no stated cut-off is given here; in the data, active means inhibition above about 30%; inactive means the rest.

SMILES	TNAP act DEA	PostGolgi ctrl	Cav32 inh	hDAT+cocaine	Smad3 inh	PostGolgi yeast
CC(C)C[C@@H](CO)NC(=O)CC[C@H](NC(=O)OC(C)(C)C)C(=O)N(Cc1ccccc1)Cc1ccccc1	·	·	-0.879	-0.0804	·	·
N#CC1=C(c2ccccc2)/C(=C/c2ccccc2)OC1=O	·	50.6*	0.988	-1.12	-1.7	10.8
COc1ccc(OC)c(Nc2cc(-c3ccccc3)nc(N)n2)c1	0.9	5.8	-4.47*	0.967	2.9	-6.5
COc1ccc(NC(=O)CN2CCN(S(=O)(=O)c3ccc(Cl)cc3)CC2)cc1	0.8	4.3	-0.871	-0.0286	-11.1	23.0
O=c1c2ccccc2nc(SCc2nnc(-c3ccccc3Br)o2)n1Cc1ccco1	0.9	19.0	-1.15	1.79	5.1	-4.9
O=C(CN(c1ccc(Cl)c(Cl)c1)S(=O)(=O)c1ccccc1)N1CCc2ccccc2C1	·	29.1	-5.38*	-0.756	·	4.7
Cc1cc(/C=C(/C#N)c2cccc(F)c2)c(C)n1-c1cccnc1	0.9	37.3*	-2.2	0.518	0.8	-2.5
Cc1sc2ncnc(NCc3ccccc3)c2c1C	·	5.8	0.674	0.152	2.3	-4.3
c1ccc(Cc2nc3ccccc3n2Cc2ccccc2)cc1	·	18.7	-4.34*	1.16	·	-1.5
CC(C)(CO[C@@H]1C[C@@H]2CC[C@@]1(C)C2(C)C)[N+](=O)[O-]	·	·	·	·	-1.8	·
COc1ccc(NC(=O)CSc2ccccn2)cc1	·	·	0.116	-0.0254	-2.1	·
CC[C@H](C)/C=C(C)/C=C/C(=O)Cc1cc(O)c(C)c(O)c1C=O	·	·	-3.64*	0.166	·	·
COc1ccc(-n2c(-c3ccccc3)cc3c2CCCC3=O)cc1	·	67.9*	-0.118	-1.06	·	9.7
COc1ccc(-c2[nH]c(-c3ccc(C)cc3)nc2SCC(=O)NC2CCCC2)cc1	·	·	-0.274	0.442	·	·
Cc1ccc2cc(CN(Cc3cccs3)Cc3nnnn3C(C)(C)C)c3nnnn3c2c1	0.9	·	·	·	11.5	·
CCOC(=O)c1cc(CC)sc1N	1	30.0*	-0.272	-1.09	-4.1	-0.2
CCN(CC)C(=O)/C(=C\c1ccc(Br)cc1)NC(=O)c1ccccc1OC	·	27.5	-1.34	14.6*	·	-2.2
c1ccc(Nc2nc(N3CCNCC3)nc(N3CCOCC3)n2)cc1	·	·	1.11	1.92	0.5	·
Cc1cc2oc(=O)cc(CN3CCc4ccccc43)c2cc1Cl	0.9	35.9*	-5.25*	-1.37	-11.3	-0.7
Cc1cccc(CSC2=NCCN2C(=O)C2CC2)c1	1	-3.4	-0.796	0.42	-15.3	-1.4
CCOC(=O)n1c(=O)n(Cc2ccc(Cl)cc2Cl)c2ccccc21	·	34.0*	·	0.34	·	-10.9
CCCNc1nc(Nc2ccc(C)cc2)nc(N2CCCC2)n1	·	35.7*	-3.02	0.0328	-3.0	-4.7
CN(C)c1ccnc(N(Cc2ccccc2)Cc2ccccc2)c1C#N	·	20.4	-1.13	1.17	-16.0	-8.7
CN(Cc1ccccc1)S(=O)(=O)c1ccc(NS(C)(=O)=O)cc1	0.8	12.4	0.00732	1.74	3.9	9.2
Cc1cc(=O)oc2cc(OCC(=O)OCC(=O)NCc3ccc4c(c3)OCO4)ccc12	0.9	10.6	-0.174	0.223	13.6	-0.3
SMILES	TNAP act DEA	PostGolgi ctrl	Cav32 inh	hDAT+cocaine	Smad3 inh	PostGolgi yeast
Cc1ccc(C(c2nnnn2C(C)(C)C)N2CCC(C)CC2)cc1 (stereo not given)	·	·	-2.67	-0.553	4.7	·
Cc1cc(NC(=O)c2cccc(S(=O)(=O)N3CCOCC3)c2)c2ccccc2n1	1	-0.1	0.113	0.00472	-1.3	8.6
OC(COc1ccc(C2C=CCC2)cc1)CN1CCCCC1 (stereo not given)	1	5.5	0.884	0.323	66.9*	-3.4
O=C(c1ncc[nH]1)c1ccccc1C(=O)N1CCOCC1	0.8	33.1*	-0.0544	-0.868	7.9	-0.6
CC(=O)CC(c1ccc([N+](=O)[O-])cc1)c1c(O)c2ccccc2oc1=O (stereo not given)	·	11.1	-0.239	0.528	·	1.1
Cc1nc(CSc2ccc(Cl)cc2)cc(NCc2ccccc2)n1	·	26.0	-8.31*	0.31	8.8	5.8
CC(C)CC1(C(=O)NCc2cc(F)cc(C(F)(F)F)c2)C=CCN1C(=O)c1ccccc1 (stereo not given)	·	·	-1.37	-0.504	·	·
Cc1noc(C)c1COC(=O)CCCOc1ccc(Cl)cc1Cl	0.9	16.2	-0.37	-0.291	8.1	2.8
CCOC(=O)CCCSc1nc2sc3c(c2c(=O)[nH]1)CCC3	·	11.1	-0.00963	0.0158	7.1	4.2
Cc1ccc(Cn2c(=O)c3c(nc4n3CCCN4Cc3ccccc3)n(C)c2=O)cc1	0.9	38.5*	-2.14	1.32	5.5	5.7
COc1ccc(Oc2c(Cl)cnn(-c3ccc(F)cc3)c2=O)cc1	·	5.6	·	-0.0657	·	-5.1
O=C(CSc1nccc(=O)[nH]1)Nc1ccc(S(=O)(=O)N2CCOCC2)cc1	·	·	1.88	0.401	-20.4	·
COC(=O)C1CSC(C(=O)OC)N1C(=O)Nc1c(C)cccc1C (stereo not given)	·	38.1*	0.0776	-0.999	·	-4.8
CCNC(=O)n1nccc1C(C)Oc1ccc(Cl)cc1 (stereo not given)	·	6.6	-1.15	-0.285	·	3.4
COc1ccc(NC(=O)CSc2nc3ccccc3c(=O)n2CCNC(C)=O)c(OC)c1	1	21.9	1.72	0.128	7.0	-4.0
CCc1nc(SCC(=O)c2ccc3c(c2)OCCO3)c2ccccc2n1	·	31.8*	-2.73	·	·	-4.2
CCOC(=O)c1nnc(-c2ccccc2)o1	1	7.1	-4.5*	-0.505	8.0	-0.3
COCCN1C(=O)c2oc3ccccc3c(=O)c2C1c1cccc(O)c1 (stereo not given)	1	32.2*	0.465	-0.709	-3.9	6.4
O=C(C1c2ccccc2Oc2ccccc21)N1CCN(c2ccc(Cl)cc2)CC1	·	37.4*	·	·	5.0	-10.5
O=C(COC(=O)c1ccccc1Nc1ccc(SC(F)F)cc1)NCc1ccco1	·	32.3*	0.504	-1.12	·	-3.8
Cn1c(=O)n(Cc2ccccc2)c(=O)c2c1nc1n2CCCN1Cc1ccccc1	0.9	31.8*	·	-0.0385	-5.8	-5.0
Nc1ccc(S(=O)(=O)N2CCCc3ccccc32)cc1	0.8	8.7	0.408	2.27*	-0.6	-2.0
COc1ccc(OC)c(S(=O)(=O)N2CCC(C(=O)Nc3cccc(C(F)(F)F)c3)CC2)c1	1	4.3	-9.29*	0.342	0.4	1.3
